Pf growth 96h: Primary qHTS for delayed death inhibitors of the malarial parasite plastid, 96 hour incubation; P. falciparum luciferase reporter growth, 96 h; Potency, µM (highest dose often 28.7 µM), actives largely listed as inhibitors; 320,000 tested, 6.9% active
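Erythrocytes infected with luciferase-expressing P. falciparum were dispensed at 2% hematocrit and 0.05% parasitemia (final), then incubated with compounds 96 hours at 37 C in 5% CO2. Luminescence after detection reagent addition reported growth.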
MARV entry inh: qHTS for inhibitors of binding or entry into cells for Marburg Virus; 300,000 tested, 1.8% active; Marburg virus pseudotyped entry inhibition, cell reporter; Potency, µM (titrated, usually from 37.8 µM), usual class: inhibitors; calls by dose curve; tested in HEK293 cells
Pf growth 48h: Primary qHTS for delayed death inhibitors of the malarial parasite plastid, 48 hour incubation; P. falciparum luciferase growth in erythrocytes, 48 h; 310,000 tested, 5.9% active; Potency, µM (highest dose often 28.7 µM), most hits filed as inhibitors
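Firefly luciferase activity from engineered P. falciparum reports growth; inhibitors lower the luminescent signal. Cultures contained 2% hematocrit erythrocytes at 0.1% final parasitemia.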
HCV inh: qHTS Assay for Inhibitors of Hepatitis C Virus (HCV) | 340,000 tested, 3.4% active | AID 651820, 2012 | Potency, µM (series often up to 41.8 µM), usual class: inhibitors | Huh7.5.1 HCVcc-Cre infection, luciferase reporter, 44 h
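A cell-based infection assay in which seeded cells (1,000 per well) receive test compound after 4 h, are inoculated with HCVcc-Cre at approximately 0.5 moi, and are incubated 44 h before luminescence detection.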
HCMV antiviral: qHTS Assay for inhibitors of the human cytomegalovirus (HCMV); AID 1259415, 2018; 410,000 tested, 4.5% active; activity change, negative = inhibition, % at 57.5 µM; HFF cells, HCMV-luciferase reporter, 72 h; active compounds read low; in the data active = activity change below about -60%; inconclusive = no clear call, values can overlap the other calls; inactive = above about -39%
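After 16 h attachment at 37C, HFF cells received test compound and HCMV-luciferase (1 PFU/cell); reporter luminescence read 72 h later, data normalized against buffer-only and known inhibitor Salinomycin.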
LASV entry inh: qHTS for Inhibitors of binding or entry into cells for Lassa Virus; Lassa virus pseudotype entry inhibition, cell reporter; Potency, µM (titrated, usually from 37.9 µM), actives largely listed as inhibitors; 300,000 tested, 1.2% active; AID 540256, 2011; calls by dose curve; tested in HEK293 cells; note: nearly all actives have a fitted effect of over 50% in size
Numbers stand for hits; – = inactive; ? = inconclusive; · = no result shown; ! = not confirmed by another sample. This is a sample that favours compounds with a hit; in the whole collection about 14% have one here. Unless noted, calls come from the whole dose curve; as a rule, active = well fitted inhibition curve with a large enough effect; inconclusive = small, poorly fitted or top-dose-only effect, or another doubt; inactive = no such curve, though single readings can be large or run the other way.

SMILES	Pf growth 96h	MARV entry inh	Pf growth 48h	HCV inh	HCMV antiviral	LASV entry inh
Cc1c(/C=N/NC(=O)COc2ccccc2[N+](=O)[O-])c2ccccc2n1C	–	–	–	?	–	–
N#Cc1ccc(S(=O)(=O)N[C@H]2CC[C@@]34CCCN3C(=O)CCC[C@H]4[C@H]2Cc2ccccc2)cc1	·	·	·	·	–	·
CCOc1ccc(NC(=O)c2cc3sc(Cl)cc3n2CC)cc1	·	–	·	·	–	·
CCC(Sc1nc2ccccc2c2nc(CCc3c(C)n[nH]c3C)nn12)C(=O)Nc1ccc(F)cc1 (stereo not drawn)	·	·	·	·	–	?
COc1ccc(C(C[N+](=O)[O-])c2c(C)[nH]n(-c3ccccc3)c2=O)cc1 (stereo not drawn)	–	–	–	–	-102.5	–
Clc1cccc(CN2CCc3c([nH]c4ccccc34)C2)c1	?	8.9µM	?	?	–	?
O=C(Cc1cccc(NC(=O)C2CCN(C(=O)C3CCCCC3)CC2)c1)Nc1cccc(C(=O)N2CCCC2)c1	10µM	·	13µM	–	–	·
CCn1c(=O)c2cc(C(=O)N(CCCOC(C)C)Cc3ccco3)sc2c2ccccc21	·	–	·	·	–	–
COc1ccc(C)cc1NC(=O)NCc1cccn1Cc1ccccc1	·	·	·	·	–	–
CC1(C(=O)NS(=O)(=O)Cc2cccc(Cl)c2)CCN1C(=O)CC1CCCC1 (stereo not drawn)	·	·	·	·	–	·
Clc1ncnc2scc(C3COc4ccccc4O3)c12 (stereo not drawn)	2.6µM	–	2.9µM	?	–	–
O=C(/C=C/c1ccccc1)NC(=O)c1ccccc1O	1.65µM	–	1.31µM	–	–	·
O=C(NNC(=S)NC(=O)c1cccnc1)c1ccc(F)cc1	–	–	–	–	–	–
O=c1oc2ccccc2c(O)c1[C@H]1c2ccc(O)cc2Oc2c1c(=O)oc1ccccc21	–	·	–	–	-92.9	·
O=c1cc(-c2cccc([N+](=O)[O-])c2)[nH][nH]1	–	–	–	–	?	–
C=C1CC2C(CC[C@]3(C)C(=O)CCC23)[C@]2(C)C=CC(=O)C=C12 (stereo partly drawn)	13µM	·	?	·	·	·
O=[N+]([O-])c1cc(S(=O)(=O)N2CCCCCC2)ccc1F	?	11.2µM	–	?	-97.2	?
Cc1ccc(-n2c(Cl)c(Cl)nc(Cl)c2=O)cc1	?	?	–	7.1µM	·	7.3µM
COc1ccc(/C=C/C(=O)OCCC(C)C)cc1	13µM	·	–	·	·	·
O=C(CSc1nc(-c2ccccc2Cl)ns1)Nc1ccc2c(c1)OCO2	?	?	1.17µM	?	?	–
C[C@H](CO)N1C[C@H](C)[C@@H](CN(C)Cc2ccncc2)OCCCC[C@H](C)Oc2ccc(NC(=O)CCCN(C)C)cc2C1=O	·	·	·	·	–	·
COc1cccc(C(=O)Nc2cccc(-c3nc4ncccc4o3)c2C)c1	–	–	–	–	–	–
Cc1cc(N(CCCl)CCCl)ccc1C=Cc1ccncn1	·	4µM	·	?	?	?
COc1ccccc1CCC(=O)Nc1ccc2c(c1)c(=O)n(C)n2-c1cccs1	·	·	·	·	-84	·
CCN1C(=O)[C@@H]2[C@@H](c3ccc(-c4ccc(OC)cc4)cc3)N3CCCC[C@@]3(C(=O)OC)[C@@H]2C1=O	5.22µM	·	10.4µM	3.16µM	–	·
SMILES	Pf growth 96h	MARV entry inh	Pf growth 48h	HCV inh	HCMV antiviral	LASV entry inh
CC(C)N(C)C1CCN(S(=O)(=O)c2ccc3[nH]c(=O)ccc3c2)CC1	·	·	·	·	–	–
COc1ccc(NC(=O)CCS(=O)(=O)c2ccc3c(c2)CCN3C(C)=O)cc1	11.7µM	·	–	–	–	·
Clc1ccc(CN2CCC(c3ccccc3)CC2)cc1	–	·	–	–	-103.2	·
Cc1cccc(C(=O)Nc2cccc3c2CCCC3)c1	–	–	–	–	-101	–
O=S(=O)(NC1CCSc2ccccc21)c1ccccc1 (stereo not drawn)	–	?	–	–	–	–
CSc1ccc(OCC(=O)Nc2ccc(N3CCOCC3)c(Cl)c2)cc1	?	–	–	10µM	–	–
COC(=O)[C@@]12CCCN1[C@H](c1ccc(-c3ccc(C(C)=O)cc3)c(OC)c1)[C@H]1C(=O)N(C)C(=O)[C@H]12	?	·	13µM	–	–	·
CC(=O)OCCNc1cc(N2CCN(C)CC2)c2noc3c2c1C(=O)c1ccccc1-3	–	·	?	–	–	·
COC(=O)C1=C(C)N(CC(C)C)C(=O)/C1=C\c1cccs1	·	–	·	16µM	–	–
CC(=O)c1cccc(NC(=O)C(CC(C)C)NS(=O)(=O)c2ccc3c(c2)CCN3C(C)=O)c1 (stereo not drawn)	·	–	·	·	–	–
Cc1ccc(CCSc2ccc(F)cc2)cn1	?	–	–	–	–	–
CN1C(=S)SC(/[N+]([O-])=C/c2cccnc2)C1(C)C (stereo not drawn)	3.7µM	–	–	–	–	–
COC(=O)c1cc(C(C)=O)c(C)[nH]c1=O	5.22µM	–	–	–	–	–
Cc1ccccc1OCC(=O)Nc1cccc(C(=O)OCc2cc(=O)n3c(C)csc3n2)c1	·	·	·	·	-89	–
CCc1c(C)nc2ncnn2c1N1CCC(C(=O)N2CCN(c3ccc(F)cc3)CC2)CC1	?	–	?	?	-88	–
O=C(Nc1ccc(-c2csc(Nc3cccc(C(F)(F)F)c3)n2)cc1)c1ccccc1	?	·	?	?	-83	·
Cc1cn(C)c(CC(=O)N2CCN(c3ccccc3F)CC2)c1C(=O)O	·	·	·	·	–	–
CCOC(=O)c1ccc(NC(=S)N2CCN(CCNC3=CC(=O)CC(C)(C)C3)CC2)cc1	–	–	0.026µM	–	–	–
O=C(Cn1cc(S(=O)(=O)Cc2ccc(F)cc2)c2ccccc21)NCc1ccccc1Cl	·	·	·	·	–	?
CC(CN1CCOCC1)OC(=O)c1cccc(Br)c1 (stereo not drawn)	–	–	·	–	–	–
Cc1ccc(N2CC(c3nnc(Cc4ccc(F)cc4)o3)CC2=O)cc1 (stereo not drawn)	·	–	·	·	–	–
CC1CCCC(C)N1CCNC(=O)CCc1nnc2n(Cc3ccccc3)c(=O)c3ccccc3n12 (stereo not drawn)	11.7µM	·	?	?	–	·
COC(=O)[C@@]12CCCN1[C@H](c1ccc(-c3ccccc3)cc1)[C@H]1C(=O)N(C)C(=O)[C@H]12	?	·	10.4µM	–	–	·
CCN(C(=O)Cn1nc(Cc2ccncc2)c2ccccc2c1=O)c1cccc(C(F)(F)F)c1	·	–	·	·	–	–
CC(C)c1c(C(=O)N/N=C/c2ccc3c(c2)OCO3)nnn1-c1nonc1N	–	·	–	–	?	·
NC1=NC2(CCCC2)N=C(Nc2ccccc2)N1	1.47µM	–	?	–	?	–

Screening data as filed in PubChem.
